From PubChem
Pyk2 oligo antag – antagonists of human Pyk2 oligomerization | Q293 cells, Pyk2 FERM NanoBiT luminescence; hits give low values | Q14289 | AID 1347419 | actives 0.83% (n = 99,000) | z-score (the deposit names both 25 µM and 10 µM);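 active means Z-score of -3 or lower, scaled per plate to the spread of control and sample wells; inactive means z-score above -3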;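 further: negative z-score means lost luminescence so less FERM oligomerization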
CYP2C9 activ – activators of human CYP2C9; P11712; recombinant CYP2C9, luciferin-H conversion, luminescence; hits give high values; factor 1 = untreated enzyme, 0 = blocked; activation factor at 5 µM; actives 1.4% (n = 96,000);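 active means activation factor of 2 or more for CYP2C9 at a 5 µM dose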
CYP2C9 inhib – blocks human cytochrome P450 2C9 | P11712 | CYP2C9 Supersomes, luciferin-H conversion, luminescence | inhibition, % at 5 µM | actives 20% (n = 96,000) | AID 777;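 active means blocking of liver enzyme CYP2C9 beyond about 50% at 5 µM, limit read from the data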
CYP2C19 inhib – blocks human cytochrome P450 2C19; P33261; CYP2C19 Supersomes, luciferin-H EGE luminescence, 30 min; inhibition, % at 5 µM; actives 21% (n = 96,000); AID 778;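 active means CYP2C19 inhibition above a set limit at 5 µM in the primary screen, cut at about 50% in these data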
CYP2C19 activ – cytochrome P450 2C19 (human) activation; P33261; recombinant CYP2C19, luciferin-H EGE luminescence; hits give high values; 0 = fully inhibited enzyme, 1 = untreated enzyme; activation factor at 5 µM; 96,000 tested, under 10 active;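 active means activation factor of at least 2 at 5 µM in the primary screen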
Of the large screens only hits and unclear results are named; the others gave an inactive call. This is a sample that favours compounds with a hit; in the whole collection about 28% have one here.

CCCCNC(=O)c1c(N)n(/N=C/c2ccccn2)c2nc3ccccc3nc12	none (no result: Pyk2 oligo antag)
COC(=O)c1ccc(N2CCC(C)CC2)c(N)c1	CYP2C19 inhib 60
CCOC(=O)C(NC(=O)Nc1ccc(F)cc1)(OCC)C(F)(F)F (stereo not drawn)	CYP2C19 inhib 50
CC(=O)OC(Cn1ccnc1)c1ccccc1 (stereo not drawn)	none
COc1ccccc1N1CCN(C(=O)c2sc3nc(-c4ccccc4)cn3c2C)CC1	CYP2C9 inhib 80
O=C(c1ccccc1)N1CCN(c2ccccc2F)CC1	CYP2C9 inhib 66, CYP2C19 inhib 93
O=c1c(=O)n(O)c2ccccc2n1O	none
CCOc1ccc(C(=O)CN2CCN(S(=O)(=O)c3ccc(F)cc3)CC2)cc1	none
CCCCCCCCCCOC(=O)c1csc2nnsc12	none (no result: CYP2C9 activ, CYP2C9 inhib, CYP2C19 inhib, CYP2C19 activ)
CCCS(=O)(=O)n1nc(-c2ccc(C)cc2)cc1N	CYP2C9 inhib 66.7, CYP2C19 inhib 91.4 (no result: Pyk2 oligo antag)
Cc1cc(Cl)ccc1OCCCC(=O)NC1CCN(C)CC1	none
O=C(Nc1cccc2ncccc12)c1ccc(-c2ccc(Br)cc2)o1	none
CCOC(=O)C1=C(N)Oc2cc(O)ccc2C1c1cccnc1 (stereo not drawn)	CYP2C9 inhib 90, CYP2C19 inhib 89
COc1cccc(-c2nnc(SCC(=O)OC(C)C)n2Cc2ccco2)c1	CYP2C9 inhib 85.2, CYP2C19 inhib 80.0
COc1ccc(Oc2nc(-c3ccccc3)ncc2S(=O)(=O)c2ccccc2)cc1	none
COc1ccc(C(=O)NCC(=O)OCC(=O)Nc2cc(OC)ccc2OC)cc1	CYP2C19 inhib 71
O=c1cc(CN2CCN(c3ccccc3)CC2)c2c(ccc3ccccc32)o1	none
CCOCCCN(Cc1ccco1)C(=O)c1cc2c(=O)[nH]c3ccc(C)cc3c2s1	none (no result: Pyk2 oligo antag)
O=C(NCc1ccccc1)c1cc(S(=O)(=O)N2CCOCC2)ccc1F	none
COc1ccc(CNc2nc(NCc3ccc(OC)cc3)n(C(=O)c3ccccc3[N+](=O)[O-])n2)cc1	CYP2C9 inhib 70
Cc1ccccc1N1C(=O)C(Cl)=C(N2CCCCCC2)C1=O	none
COc1cc(NC(=O)CSc2nc(C)cs2)cc(OC)c1	CYP2C9 inhib 52.5, CYP2C19 inhib 95.8
Cn1c(SC2CCCCC2=O)nnc1-c1ccncc1 (stereo not drawn)	CYP2C19 inhib 69.8
Cc1cccc(OCCCSc2nc3ccc(C)cc3[nH]2)c1	CYP2C9 inhib 78, CYP2C19 inhib 86
COc1ccc(-c2nnn(CC(=O)NCCc3c[nH]c4ccccc34)n2)cc1OC	CYP2C19 inhib 63.5 (no result: CYP2C9 activ, CYP2C9 inhib)
COc1ccc(CCNC(=O)CSc2nc(N)c3c(C)c(C)oc3n2)cc1OC	CYP2C19 inhib 62.4
O=C(N1CCOCC1)N1CCN(Cc2ccccc2)CC1	CYP2C19 inhib 82
CCOC(=O)N1CCN(Cc2nc3c(c(=O)[nH]c(=O)n3C)n2Cc2ccccc2C)CC1	none
O=C(O)c1ccccc1-c1ccccc1C(=O)NCCCO	none (no result: CYP2C9 activ, CYP2C9 inhib, CYP2C19 inhib, CYP2C19 activ)
Cc1c(-n2cc(C(=O)c3ccccc3O)cc(C#N)c2=O)c(=O)n(-c2ccccc2)n1C	none
CCOc1ccc2[nH]c(=O)c(CN(Cc3nnnn3Cc3ccco3)C3CCCCC3)cc2c1	CYP2C19 inhib 70
Cn1c(SCC(=O)Nc2ccc(NC(=O)c3cccs3)cc2)nnc1-c1ccncc1	none (no result: CYP2C9 activ, CYP2C9 inhib, CYP2C19 inhib, CYP2C19 activ)
CC1=CC(C)(C)N(C(=O)CSc2nnc(N)s2)c2cc(C)c(C)cc21	CYP2C9 inhib 69.9, CYP2C19 inhib 76.7
Cc1cc(S(=O)(=O)N2CCCC2)ccc1OCC(=O)N1CCOCC1	none
Cc1ccc(N2C(N)=C(C#N)C(c3cccs3)C3=C2CC(C)(C)CC3=O)cc1 (stereo not drawn)	CYP2C9 inhib 80
O=C(c1sc2ccccc2c1Cl)N1CCN(c2ccc(F)cc2)CC1	CYP2C9 activ 2.3, CYP2C19 inhib 82
CC1(C)C2CCC1(C)C(NC(=O)CCN1CCCCC1)C2 (stereo not drawn)	CYP2C9 inhib 62
Clc1ccc(-c2nnc3ccccn23)cc1	none
CC(=O)N1CCC2(CC1)C(C#N)=C(N)Oc1n[nH]c(CSc3ccc(C)cc3)c12	CYP2C9 inhib 52.9
C=CCNC(=O)c1onc(CCl)c1C(=O)OC	none (no result: Pyk2 oligo antag)
O=C(Oc1ccc(-c2cnc3ccccc3n2)cc1)c1ccc(Br)o1	CYP2C19 inhib 58
COc1ccc(-n2c(COc3ccc(C)cc3)nnc2SCC(N)=O)cc1	none
CCCCOC(=O)Nc1cccc(Cl)c1C	CYP2C19 inhib 56
Cn1c(CCN2CCN(c3ccc(F)cc3)CC2)nc2cc(NC(=O)c3ccco3)ccc21	none
COc1ccc(CCNc2oc(-c3cccc4ccccc34)nc2P(=O)(OC)OC)cc1OC	none (no result: CYP2C9 activ, CYP2C9 inhib, CYP2C19 inhib, CYP2C19 activ)
CCCc1nn(CCc2ccccn2)c(N)c1CC	none
c1ccc(-c2nc(NCC3CCCO3)c3oc4ccccc4c3n2)cc1 (stereo not drawn)	none
CC(C)c1nc(C#N)c(NCCCn2ccnc2)o1	CYP2C9 inhib 91, CYP2C19 inhib 100
COc1ccc(NS(=O)(=O)c2ccc3c(c2)Cc2ccccc2-3)cn1	CYP2C9 inhib 88
CCOC(=O)Oc1ccc2c(c1)C(C)=CC(C)(C)N2C(=O)OCC	CYP2C19 inhib 56
O=C(CN1CCN(Cc2ccccc2)C1=O)NCCCN1CCOCC1	none (no result: Pyk2 oligo antag)
Nc1c(-c2cccc(Cl)c2)cnn1-c1cccc(C(F)(F)F)c1	none
CCCNS(=O)(=O)c1ccc(CCC(=O)Nc2ccc3c(c2)OCO3)cc1	CYP2C9 inhib 82, CYP2C19 inhib 95
CCN(CC)C(=O)CNC(=O)Cc1ccc(Cl)cc1	none
O=C(c1coc2ccccc2c1=O)N1CCN(c2cccc(C(F)(F)F)c2)CC1	CYP2C9 inhib 53
CNC(=O)c1ccccc1S(=O)(=O)c1ccccc1C#N	none
CCOc1cc(S(=O)(=O)NCc2ccco2)c(OCC)cc1-n1cnnn1	CYP2C9 inhib 68.6
O=c1c2ccccc2nc(N2CCN(c3ccccc3)CC2)n1Cc1ccccc1	CYP2C9 inhib 71 (no result: Pyk2 oligo antag)
CC(C)(C)Sc1nc(O)cc(=O)[nH]1	none
COCCNc1cc(C)nc2c3c(C)cc(C)nc3nn12	none
CCCN(Cc1cc2ccc(C)cc2[nH]c1=O)C(=O)c1ccccn1	none
COCCCNC(=O)CN(c1ccc(Cl)c(Cl)c1)S(C)(=O)=O	none
COc1ccc(S(=O)(=O)Nc2ccc3ccccc3c2)cc1C	Pyk2 oligo antag -3.2, CYP2C9 inhib 100, CYP2C19 inhib 100
N#C/C(=C/c1ccc(Sc2nc3ccccc3[nH]2)o1)c1cccc(F)c1	Pyk2 oligo antag -3.2, CYP2C9 inhib 95, CYP2C19 inhib 92
Cc1ccc(-c2nn(C)c(=O)c3ccccc23)cc1CNC(=O)c1ccco1	none
